Source: PubChem (National Center for Advancing Translational Sciences (NCATS))
This excerpt belongs to a sample that is enriched for hits.
Cruzain noTriton – qHTS Assay for Promiscuous and Specific Inhibitors of Cruzain (without detergent); purified cruzain, Z-FR-AMC fluorescence, no detergent; Potency, µM, for the others: max response, negative = inhibition, most hits filed as inhibitors; 200,000 tested, 2.3% active; AID 1476, 2009;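 note: plate controls were enzyme without inhibitor for no effect and buffer without enzyme for full effect; nearly all actives have a fitted effect of over 40% in size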
Target sequence (P25779 123-467 limits assumed): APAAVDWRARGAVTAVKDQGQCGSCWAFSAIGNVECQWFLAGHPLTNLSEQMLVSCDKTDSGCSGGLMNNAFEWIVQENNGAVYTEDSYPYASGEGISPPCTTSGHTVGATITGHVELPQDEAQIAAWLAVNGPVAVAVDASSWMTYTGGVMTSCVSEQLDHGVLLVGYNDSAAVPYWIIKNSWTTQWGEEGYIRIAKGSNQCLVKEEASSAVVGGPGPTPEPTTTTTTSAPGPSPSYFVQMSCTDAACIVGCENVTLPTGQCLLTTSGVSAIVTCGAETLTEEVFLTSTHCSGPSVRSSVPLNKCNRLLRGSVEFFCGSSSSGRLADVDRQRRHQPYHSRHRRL
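Purified cruzain at 1.5 nM, pre-incubated 15 min with compound at room temperature in 100 mM sodium acetate pH 5.5, 5 mM DTT, 0.00005% Triton X-100. Reaction started with 2 uM Z-FR-AMC; AMC fluorescence increase over 60 s gives rate.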
NS1 function inh – qHTS Assay for Inhibitors of Influenza NS1 Protein Function | 270,000 tested, 0.4% active | Potency, µM (doses to about 46.1 µM), without a hit: at the top dose activity, positive = more growth | AID 2326, 2010; calls by dose curve; note: actives are rising curves; nearly all actives have a fitted effect of over 50% in size
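Recovery from NS1-induced slow growth read by OD600 in budding yeast switched to galactose assay medium (pH 6.0, -URA) at 1:100 dilution. Compound 23 nl per well; the matching strain lacking NS1 serves as control.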
Cruzain Triton – qHTS Assay for Promiscuous and Specific Inhibitors of Cruzain (with detergent); 200,000 tested, 0.43% active; AID 1478, 2009; purified cruzain, Z-FR-AMC fluorescence, 0.01% Triton; Potency, µM, for the others: max response, negative = inhibition, hits mostly inhibitors;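 note: plate controls were neutral wells for no effect and buffer without enzyme for full effect; nearly all actives have a fitted effect of over 40% in size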
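Enzyme 1.5 nM, Z-FR-AMC 2 uM, NaOAc 100 mM pH 5.5, DTT 5 mM, Triton X-100 0.01%; 15 min RT compound preincubation; kinetic ex360/em450, 60 s delta.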
Starred values were filed as active, the others as inactive; ? = inconclusive; . = no result shown; ! = repeats disagree. Unless noted, calls come from the whole dose curve; as a rule, active = well fitted curve in the direction sought with a large enough effect; inconclusive = small, poorly fitted or top-dose-only effect, or another doubt; inactive = no such curve, though single readings can be large; an effect the other way counts as inactive or inconclusive. Potency is the fitted concentration of half-maximal effect.

SMILES	Cruzain noTriton	NS1 function inh	Cruzain Triton
CCN(CC)S(=O)(=O)c1ccc(N2CCCCC2)c(NC(=O)/C(C#N)=C/c2ccc(OC)cc2)c1	10µM*	7%	-7%
Cn1c(=O)c2c(ncn2CC(=O)Nc2cccc(Cl)c2Cl)n(C)c1=O	?	.	28µM*
COc1cccc(NC(=O)C(CCSC)NC(=O)C2CCC(C)CC2)c1 (configuration not stated)	0%	.	-3%
O=C(Nc1nc2ccc3ccccc3c2s1)c1ccc(N2CCCCC2)c([N+](=O)[O-])c1	6.3µM*	5%	-5%
CCOC(=O)c1c(S(=O)(=O)N2CCC(C(=O)Nc3ccc(F)cc3F)CC2)c(C)n(C)c1C	-5%	.	3%
CCCCc1ccc(C2C(C#N)=C(N)SC(N)=C2C#N)s1	32µM*	-21%	?
CCN1CCN(c2ccc(N)cc2C)CC1	.	-4%	.
C=CCOC(=O)N[C@H](C[N+](=O)[O-])c1ccccc1	3%	.	2%
O=C(Nc1ccccc1)c1ccc(OC(=O)c2cc3ccccc3o2)cc1	13µM*	3%	8%
Cc1cc(O)c(C)c(O)c1C(=O)O	2%	.	7%
CCCOc1cccc(C(=O)Nc2cc(-c3ccccc3)no2)c1	20%	.	-11%
COc1ccccc1Nc1nc(-c2ccccc2)c(CC(=O)O)s1	25µM*	.	-13%
Cc1ccc(-c2ccc(C(=O)Nc3ccccc3)o2)c2ccccc12	?	-23%	-19%
CCOC(=O)c1c(N2C(=O)Nc3cc(Cl)c(Cl)cc3N2O)sc2c1CCCCC2	14%	5%	25µM*
COc1ccccc1C(=O)N1CCC(c2c[nH]c3ccccc23)(c2c[nH]c3ccccc23)CC1	-21%	.	-3%
COP(=O)(OC)O/C(=C\Cl)c1cc(Cl)c(Cl)cc1Cl	6%	.	0%
COCc1cc(=O)[nH]c(Nc2nc(C)c3cc(OC)ccc3n2)n1	8%	0%	0%
CCc1ccccc1Nc1nn2c(=O)c3ccc(C(=O)NCCC4=CCCCC4)cc3nc2s1	25µM*	.	-4%
Cc1ccc(OCCCN(C)C)c(Br)c1	3%	-6%	2%
CCCCNC(=O)c1cc(-c2ccc(OC)cc2)nc2n[nH]c(-c3cccc([N+](=O)[O-])c3)c12	-2%	.	2%
COC(=O)C1(C(=O)OC)CC2=CC(CC2=O)Cc2ccccc2[C@@H]1C[N+](=O)[O-] (some centres not stated)	-8%	.	2%
Oc1ccc(Br)cc1-c1cc(-c2ccccc2F)[nH]n1	20µM*	5%	0%
Cc1ccc(Cn2cc(/C=C(/C#N)C(=O)Nc3cccc(Cl)c3)c3ccccc32)cc1	7.9µM*	.	-3%
COC(=O)C(C)Sc1nc2c([nH]c3ccccc32)c(=O)n1-c1ccc(OC)cc1 (configuration not stated)	-2%	.	-4%
O=C(NC(Cc1ccccc1)c1nc2ccccc2[nH]1)c1ccc(Cl)c([N+](=O)[O-])c1 (configuration not stated)	-2%	2%	-17%
SMILES	Cruzain noTriton	NS1 function inh	Cruzain Triton
COc1ccc(C)cc1NC(=O)C1CCC(CNS(=O)(=O)c2ccc3c(c2)CCCC(=O)N3)CC1 (configuration not stated)	?	.	-1%
Cc1cc(-c2csc(N)n2)c(C)n1CCc1ccccc1	4µM*	?	-4%
Cc1ccccc1-c1ccc(Nc2ccc(N3CCOCC3)cc2)nn1	25µM*	-18%	-9%
COc1ccc(/C=C2\SC(=O)N(CCNC(=O)C3CCN(S(=O)(=O)c4cccs4)CC3)C2=O)cc1	1%	-9%	-6%
Cc1ccc(-c2nn(-c3ccccc3)cc2/C=C2\SC(=S)N(CC(=O)O)C2=O)cc1	.	10%	.
CCOc1ccc2c(C)nc(NC3=NC(C)(C)C=C(C)N3)nc2c1	16µM*	-2%	16µM*
COc1ccc2nc(/C=N/NC(=O)[C@H](C)NC(=O)OC(C)(C)C)ccc2c1	32µM*	2%	-24%
CCOc1cc(/C=C2\CCC/C(=C\c3cc(Cl)c(O)c(OCC)c3)C2=O)cc(Cl)c1O	13µM*	-7%	6%
COc1ccc(NC(=O)N2CC[C@@]3(CCCN(C(C)=O)C3)C2)cc1	10%	.	2%
O=P1(O)Oc2c(c(-c3ccccc3)cc3ccc4ccccc4c23)-c2c(-c3ccccc3)cc3ccc4ccccc4c3c2O1	-4%	.	25µM*
COc1ccc(C(=O)O[C@H]2CC[C@@]3(C)[C@H]4CC[C@H]5[C@]3(C[C@]3(O)[C@H]6CN7C[C@H](C)CC[C@H]7[C@](C)(O)[C@]6(O)[C@H](O)C[C@]53O)O[C@]24O)cc1OC	-6%	-8%	4%
NC(=O)c1c(NC(=O)CSc2nc3c(c(C(F)(F)F)n2)CCc2ccccc2-3)sc2c1CCCC2	?	9%	0%
COc1cccc(/C=N/NC(=O)c2nc(-c3ccccc3)cc(-c3ccccc3)n2)c1O	13µM*	?	-1%
Cc1ccc(N=Nc2c(O)c(S(=O)(=O)O)cc3cc(S(=O)(=O)O)ccc23)c(C)c1	-9%	-3%	-2%
CCC(C)(C)C1CCc2c(sc(N)c2C(N)=O)C1 (configuration not stated)	?	12%	-25%
COc1ccc2sc(N(Cc3cccnc3)C(=O)c3ccc4c(c3)OCCO4)nc2c1	-16%	.	2%
COc1cccc(CN2c3ccccc3-c3nc(SCC(=O)Nc4ccccc4Cl)ncc3S2(=O)=O)c1	16µM*	.	-3%
N#Cc1c(-c2ccccc2)cc(-c2ccccc2)nc1SCC(O)CS(=O)(=O)Cc1ccccc1 (configuration not stated)	20µM*	.	-2%
Cn1c(SCc2cccc(F)c2)nc2c([nH]c3ccccc32)c1=O	-6%	.	0%
O=C(CSc1ccccc1)Nc1nnc(COc2ccc(Cl)cc2)s1	1%	11%	-16%
COc1ccc(/C=C/c2nc(-c3ccccc3O)n[nH]2)cc1	13µM*	-14%	-13%
Cc1cccc(C)c1OC(=O)CSc1nnc(-c2ccc3c(c2)OCO3)o1	-6%	.	-3%
Cc1ccc(N2CCN(S(=O)(=O)c3nnc(NC(=O)c4cccc(F)c4)s3)CC2)cc1	-4%	.	0%
CCC(C)C(NCc1cccc(C)c1)C(=O)O (configuration not stated)	.	-9%	.
O=C(CNC(=O)c1ccccc1Br)N/N=C\c1cc([N+](=O)[O-])cc(Br)c1O	.	-45%	.
SMILES	Cruzain noTriton	NS1 function inh	Cruzain Triton
Cc1noc(C)c1-c1nc(NCc2cccs2)c2ccccc2n1	3%	.	-2%
Cc1nc(NCc2ccccc2)c2nc(-c3ccccc3)n(CCCN(C)C)c2n1	-7%	.	-10%
COc1ccc(NC(=O)c2ccccc2NC(=O)CSc2ccc(Cl)cc2)cc1	13µM*	2%	9%
Cc1ccc(NC(=O)c2oc3ccccc3c2NC(=O)c2cc3ccccc3o2)cc1	?	.	0%
CCOC(=O)C1=C(C)N=c2s/c(=C\c3cccc(OCC(=O)O)c3)c(=O)n2C1c1ccccc1 (configuration not stated)	.	27%	.
CCCCC/C=C\C/C=C\C/C=C\CCCCC(=O)NCCCC(=O)O	6%	.	-3%
Nc1cc(C(=O)OCC(=O)NC(c2ccccc2)c2ccccc2)ccc1Cl	25µM*	18%	-1%
CCC1CCc2c(sc(NC(=O)CSc3nc(-c4ccco4)cc(C(F)(F)F)n3)c2C#N)C1 (configuration not stated)	1.3µM*	-1%	4%
N#Cc1c(N)sc(=S)c2c1CCN(Cc1ccccc1)C2	13µM*	-13%	28µM*
O=C(NCCc1ccccc1)C1CCN(S(=O)(=O)c2cccc3nsnc23)CC1	-6%	-1%	2%
O=C(Nc1ccccc1NC(=O)c1ccco1)c1ccco1	6%	?	0%
COC(=O)CSc1nc2ccc(NC(=O)CSc3nnnn3Cc3ccccc3)cc2s1	7%	?	-11%
Cc1c(Cc2ccccc2)sc(/N=C/c2c(O)ccc3ccccc23)c1C(N)=O	-19%	0%	-8%
